According to PubChem BioAssay (NCATS):
Records with an inconclusive call do not appear. Unmarked numbers belong to inactive results. Calls of active or inactive are those of the source. The call rests on the fitted dose curve; in most records, active means well fitted inhibition curve with a large enough effect; inconclusive means small, poorly fitted or top-dose-only effect; inactive means no such curve, though single readings can be large or run the other way.

Target: Retinal dehydrogenase 2 (Homo sapiens) (UniProt O94788)
Test: qHTS for Inhibitors of the Aldehyde Dehydrogenase Family (ALDH1A2) Confirmation screens (AID 2061314); further: nearly all actives have a fitted effect of over 65% in size
Details: ALDH1A2 enzyme inhibition qHTS confirmation; series mostly up to 45.9 µM; activity, negative = inhibition: at the top concentration
On the % scale 0 is the no-effect control and ±100 the full control effect; potency means the concentration at half of the fitted maximal effect.

| Compound | Potency | activity, negative = inhibition | outcome |
| --- | --- | --- | --- |
| N#CN1CCC(NS(=O)(=O)c2ccc(C(F)(F)F)cc2)CC1 | 12.7 µM (active) |  |  |
| CN(C)c1cccc(-c2cnc(N3CCC(C(N)=O)CC3)nc2)c1 | 12.7 µM (active) |  |  |
| CN(C)c1cnc2c(O)ccc(C(=O)O)c2c1 | 5.04 µM (active) |  |  |
| Cc1ccc(NS(=O)(=O)c2cc3c(cc2N2CCC2)NC(=O)CC3)cc1C | 22.5 µM (active) |  |  |
| Cc1ccc(CNc2ccc(N3CCNCC3)cc2)cc1 | 10.1 µM (active) |  |  |
| Oc1ccc(CNc2cc(Cl)ccn2)c2cccnc12 | 12.7 µM (active) |  |  |
| O=C1Nc2ccccc2/C1=C\c1ccc([N+](=O)[O-])cc1 | 2.83 µM (active) |  |  |
| O=C1Nc2ccc(C(=O)c3ccco3)cc2/C1=C/c1cc(Cl)c(O)c(Cl)c1 | 12.6 µM (active) |  |  |
| C/C=C/c1ccc2oc(-c3ccc(O)c(OC)c3)c(C)c2c1 | 25.1 µM (active) |  |  |
| CC(C)(C)OC(=O)N[C@@H](Cc1ccc(O[S+](=O)([O-])c2cccnc2)cc1)C(=O)N1CCN(c2ccccc2)CC1 | 15.9 µM (active) |  |  |
| O=C(C(NS(=O)(=O)c1ccc2[nH]c(=O)ccc2c1)c1cccc(C(F)(F)F)c1)N(Cc1ccco1)Cc1cccs1 (configuration not stated) | 12.7 µM (active) |  |  |
| O=C(O)c1ccc(O)c2ncc(NC3CCNC3)cc12 (configuration not stated) | 3.57 µM (active) |  |  |
| O=[S+]([O-])(Nc1nccs1)c1ccc(NCc2cc(F)cc(Cl)c2O)cc1 |  | 1% |  |
| CCN(CC)C(=O)CC(c1ccc2c(c1)OCO2)c1c(O)cc(OC)cc1OC (configuration not stated) |  | -7.42% [at 86.5 µM] |  |
| CC(=O)Nc1sc2c(c1-c1ccc(N3CCN(C(C)=O)CC3)nc1)CCNC2 | 7.98 µM (active) |  |  |
| CC(=O)N1CCN(c2ccc(NCc3cccc(C)c3)cc2)CC1 | 12.7 µM (active) |  |  |

| Compound | Potency | activity, negative = inhibition | outcome |
| --- | --- | --- | --- |
| N[C@@H]1CCN(c2cnc3c(O)ccc(C(=O)O)c3c2)C1 | 25.2 µM (active) |  |  |
| Cc1ccc(S(=O)(=O)Nc2cccc3ccc[n+](C)c23)cc1 | 25.2 µM (active) |  |  |
| CCC(=O)NC(c1ccco1)c1cc(Br)c2cccnc2c1O (configuration not stated) | 11.3 µM (active) |  |  |
| C=CCNc1nnc(-c2cccc3ccccc23)o1 | 8.96 µM (active) |  |  |
| CC(C)(C)OC(=O)N1CCN(c2ccc(NCc3occc3-c3ccc(C#N)cc3)cc2)CC1 | 12.7 µM (active) |  |  |
| c1c[nH]c(C2CCN(c3ncc(-c4ccc5c(c4)OCCCO5)s3)CC2)n1 | 4 µM (active) |  |  |
| CC(=O)N1CCN(c2ccc(NCc3ccccc3)cc2)CC1 | 11.3 µM (active) |  |  |
| CNc1ncc(-c2cccc3ccccc23)o1 | 10.1 µM (active) |  |  |
| COc1ccc(-c2ccc(=O)n(CC(=O)NCCc3ccccc3)n2)cc1 | 15.8 µM (active) |  |  |
| COc1ccc(CNc2ccc(S(=O)(=O)Nc3nccs3)cc2)cc1O | 6.34 µM (active) |  |  |
| Oc1cc(NCc2ccc(F)cc2)cc2cccnc12 |  |  | inactive |
| Nc1cccc(CNc2ccc(S(=O)(=O)Nc3nccs3)cc2)c1O |  | -7.59% |  |
| COc1ccc(Nc2cc(O)c3ncccc3c2)cc1 |  |  | inactive |
| CN1CCN(c2ccc(NC(=O)c3cccs3)cn2)CC1 | 12.7 µM (active) |  |  |
| O=C1CCCC2=C1C1(CCC1)N=C(Nc1nc3ccccc3o1)N2 | 7.98 µM (active) |  |  |
| Oc1cccc2cc(NCc3ccccc3F)cnc12 | 15.9 µM (active) |  |  |
